Results reported in the supplement of paper PMC10849652.
Targets with a hit are over-represented here; the source holds about 7,900 in all. About 0.6% of all pairs of compound and target were hits.

Compound: Cc1cc(SCc2sc(-c3ccc(C(F)(F)F)cc3)nc2C)ccc1OCC(=O)O
Experiment: log2 fold change, soluble protein after heating vs DMSO (PISA); higher = thermal stabilisation; K562 cells, 10 uM, 30 min; active = over 0.2 and 3.5 SD of the protein, either way, in both replicates (recomputed)
In short: (§1)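 Aliquots of K562 cells (2×10^6 cells/mL) treated with 10 μM compound for 30 min were heated for 3 min over 48°C-58°C. After pooling and extraction in PBS with 0.5% NP-40 at 4°C, soluble protein from a 21,000xg, 90 min spin was quantified by TMTpro 16plex LC-MS/MS with channel sums equalised. Thermal stability is expressed against control samples, from duplicates, as a log2 fold change.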

UniProt Q13263, sequence (Q13263 whole entry, looked up): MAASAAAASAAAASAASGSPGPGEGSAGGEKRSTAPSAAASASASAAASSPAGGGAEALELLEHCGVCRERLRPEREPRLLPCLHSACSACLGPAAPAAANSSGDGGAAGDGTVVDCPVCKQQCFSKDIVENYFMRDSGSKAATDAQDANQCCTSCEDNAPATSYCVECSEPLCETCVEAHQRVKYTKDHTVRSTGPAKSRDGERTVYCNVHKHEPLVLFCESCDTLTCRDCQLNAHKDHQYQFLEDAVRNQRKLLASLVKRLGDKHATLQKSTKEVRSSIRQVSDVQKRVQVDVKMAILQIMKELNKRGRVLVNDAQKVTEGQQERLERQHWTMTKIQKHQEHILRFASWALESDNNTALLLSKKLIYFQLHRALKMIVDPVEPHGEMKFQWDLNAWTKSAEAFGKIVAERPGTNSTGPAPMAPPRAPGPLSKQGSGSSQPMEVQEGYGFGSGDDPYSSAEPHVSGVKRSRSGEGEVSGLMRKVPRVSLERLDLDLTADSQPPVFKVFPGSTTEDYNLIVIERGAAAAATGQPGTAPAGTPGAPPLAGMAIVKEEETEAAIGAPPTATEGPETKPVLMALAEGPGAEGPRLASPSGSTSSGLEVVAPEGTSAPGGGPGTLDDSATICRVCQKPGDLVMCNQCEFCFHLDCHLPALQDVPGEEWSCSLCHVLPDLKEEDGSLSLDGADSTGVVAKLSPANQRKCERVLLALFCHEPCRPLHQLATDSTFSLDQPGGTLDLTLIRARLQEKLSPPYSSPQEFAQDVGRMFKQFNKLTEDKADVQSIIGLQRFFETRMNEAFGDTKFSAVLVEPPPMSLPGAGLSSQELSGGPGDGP
UniProt Q9NQH7, sequence (Q9NQH7 whole entry, looked up): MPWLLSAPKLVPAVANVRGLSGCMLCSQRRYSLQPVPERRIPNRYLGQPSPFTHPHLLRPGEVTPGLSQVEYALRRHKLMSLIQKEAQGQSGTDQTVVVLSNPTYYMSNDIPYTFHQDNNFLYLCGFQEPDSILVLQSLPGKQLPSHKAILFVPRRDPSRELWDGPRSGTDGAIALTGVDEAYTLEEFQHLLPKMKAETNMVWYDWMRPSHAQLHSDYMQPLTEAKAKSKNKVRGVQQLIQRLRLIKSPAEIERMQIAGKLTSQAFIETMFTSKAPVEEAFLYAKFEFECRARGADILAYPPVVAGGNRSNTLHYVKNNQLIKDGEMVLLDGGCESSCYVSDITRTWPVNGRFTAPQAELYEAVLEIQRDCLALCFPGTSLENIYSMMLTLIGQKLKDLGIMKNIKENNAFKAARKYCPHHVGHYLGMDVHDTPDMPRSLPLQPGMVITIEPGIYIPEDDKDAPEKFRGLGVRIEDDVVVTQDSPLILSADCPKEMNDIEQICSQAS
UniProt A0PJW6, sequence (A0PJW6 whole entry, looked up): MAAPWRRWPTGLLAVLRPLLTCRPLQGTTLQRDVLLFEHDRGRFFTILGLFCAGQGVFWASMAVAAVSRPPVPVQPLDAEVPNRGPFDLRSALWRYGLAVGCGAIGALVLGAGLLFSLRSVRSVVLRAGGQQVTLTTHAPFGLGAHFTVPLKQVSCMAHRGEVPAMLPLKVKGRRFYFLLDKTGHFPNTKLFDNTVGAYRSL
UniProt P02585, sequence (P02585 whole entry, looked up): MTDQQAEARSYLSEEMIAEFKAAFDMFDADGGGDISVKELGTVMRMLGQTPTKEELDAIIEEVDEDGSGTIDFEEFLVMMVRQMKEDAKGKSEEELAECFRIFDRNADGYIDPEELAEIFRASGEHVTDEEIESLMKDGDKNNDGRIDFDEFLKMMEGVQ
UniProt O00220, sequence (O00220 whole entry, looked up): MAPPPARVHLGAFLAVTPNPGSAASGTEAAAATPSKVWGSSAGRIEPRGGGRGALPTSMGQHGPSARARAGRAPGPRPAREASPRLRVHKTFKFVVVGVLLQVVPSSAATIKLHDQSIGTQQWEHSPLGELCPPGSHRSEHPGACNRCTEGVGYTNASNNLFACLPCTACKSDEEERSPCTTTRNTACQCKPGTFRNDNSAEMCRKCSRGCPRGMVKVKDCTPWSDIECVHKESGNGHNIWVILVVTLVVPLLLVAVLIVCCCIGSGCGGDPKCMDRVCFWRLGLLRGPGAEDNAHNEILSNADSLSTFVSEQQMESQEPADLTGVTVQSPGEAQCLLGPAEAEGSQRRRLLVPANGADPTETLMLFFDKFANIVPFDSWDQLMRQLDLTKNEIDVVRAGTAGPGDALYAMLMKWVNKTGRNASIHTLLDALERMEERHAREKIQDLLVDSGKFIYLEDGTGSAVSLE
UniProt Q96AJ9, sequence (Q96AJ9 whole entry, looked up): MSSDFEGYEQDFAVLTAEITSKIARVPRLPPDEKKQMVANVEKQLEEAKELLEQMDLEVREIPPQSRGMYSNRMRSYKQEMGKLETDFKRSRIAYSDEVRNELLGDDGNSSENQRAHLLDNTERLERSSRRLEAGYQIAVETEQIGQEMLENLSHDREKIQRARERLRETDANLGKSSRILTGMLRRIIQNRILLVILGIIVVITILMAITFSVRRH
UniProt Q7Z7E8, sequence (Q7Z7E8 whole entry, looked up): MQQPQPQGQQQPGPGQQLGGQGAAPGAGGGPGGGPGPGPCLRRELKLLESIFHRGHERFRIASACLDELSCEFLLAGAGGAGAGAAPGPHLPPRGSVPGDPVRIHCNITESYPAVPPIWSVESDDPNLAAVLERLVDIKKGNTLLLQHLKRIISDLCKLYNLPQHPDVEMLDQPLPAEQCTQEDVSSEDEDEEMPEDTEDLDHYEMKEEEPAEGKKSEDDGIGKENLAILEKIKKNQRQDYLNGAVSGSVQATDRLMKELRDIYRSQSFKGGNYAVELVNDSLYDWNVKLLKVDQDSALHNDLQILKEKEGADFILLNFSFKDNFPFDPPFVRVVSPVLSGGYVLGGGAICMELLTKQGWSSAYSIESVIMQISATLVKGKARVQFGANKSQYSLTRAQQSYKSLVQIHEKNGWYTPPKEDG
UniProt Q92890, sequence (Q92890 whole entry, looked up): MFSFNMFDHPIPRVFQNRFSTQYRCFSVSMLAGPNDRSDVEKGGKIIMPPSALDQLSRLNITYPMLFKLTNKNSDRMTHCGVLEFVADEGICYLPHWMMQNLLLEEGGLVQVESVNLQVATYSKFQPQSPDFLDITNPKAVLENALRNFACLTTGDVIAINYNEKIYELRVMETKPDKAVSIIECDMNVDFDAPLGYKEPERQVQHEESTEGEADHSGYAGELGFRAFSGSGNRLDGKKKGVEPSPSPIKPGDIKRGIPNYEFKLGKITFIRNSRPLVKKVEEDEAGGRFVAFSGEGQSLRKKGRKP
UniProt P21796, sequence (P21796 whole entry, looked up): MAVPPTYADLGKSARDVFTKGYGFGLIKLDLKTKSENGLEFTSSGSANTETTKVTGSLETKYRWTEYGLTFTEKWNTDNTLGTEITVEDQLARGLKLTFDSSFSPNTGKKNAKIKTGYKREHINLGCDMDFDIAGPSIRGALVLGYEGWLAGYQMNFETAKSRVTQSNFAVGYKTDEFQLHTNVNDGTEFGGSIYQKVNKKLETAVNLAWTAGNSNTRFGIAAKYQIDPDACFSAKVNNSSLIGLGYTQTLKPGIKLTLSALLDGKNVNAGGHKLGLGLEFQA
UniProt Q9P253, sequence (Q9P253 whole entry, looked up): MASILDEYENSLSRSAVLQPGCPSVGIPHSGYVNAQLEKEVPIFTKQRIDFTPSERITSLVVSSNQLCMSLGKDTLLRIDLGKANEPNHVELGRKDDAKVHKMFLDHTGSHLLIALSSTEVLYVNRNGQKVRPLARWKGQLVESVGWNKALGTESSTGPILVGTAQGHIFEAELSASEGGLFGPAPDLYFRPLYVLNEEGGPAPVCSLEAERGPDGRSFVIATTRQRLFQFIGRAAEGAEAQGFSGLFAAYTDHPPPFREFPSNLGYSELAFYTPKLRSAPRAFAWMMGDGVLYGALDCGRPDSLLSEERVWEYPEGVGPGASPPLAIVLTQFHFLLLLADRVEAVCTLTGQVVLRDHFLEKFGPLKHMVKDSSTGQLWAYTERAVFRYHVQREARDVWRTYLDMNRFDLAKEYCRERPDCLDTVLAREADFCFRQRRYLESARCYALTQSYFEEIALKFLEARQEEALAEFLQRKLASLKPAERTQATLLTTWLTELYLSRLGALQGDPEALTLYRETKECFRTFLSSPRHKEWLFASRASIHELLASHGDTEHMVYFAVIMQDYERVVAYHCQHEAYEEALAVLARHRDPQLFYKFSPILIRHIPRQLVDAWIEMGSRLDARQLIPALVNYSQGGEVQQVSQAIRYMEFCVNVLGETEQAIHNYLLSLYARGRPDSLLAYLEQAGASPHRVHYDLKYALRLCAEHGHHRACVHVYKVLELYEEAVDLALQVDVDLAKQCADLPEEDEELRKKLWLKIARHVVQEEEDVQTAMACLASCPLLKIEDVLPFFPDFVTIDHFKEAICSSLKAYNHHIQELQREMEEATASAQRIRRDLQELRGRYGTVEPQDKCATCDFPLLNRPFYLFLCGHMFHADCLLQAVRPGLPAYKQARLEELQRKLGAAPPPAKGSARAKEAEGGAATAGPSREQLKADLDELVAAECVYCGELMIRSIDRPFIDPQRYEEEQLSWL
UniProt P54578, sequence (P54578 whole entry, looked up): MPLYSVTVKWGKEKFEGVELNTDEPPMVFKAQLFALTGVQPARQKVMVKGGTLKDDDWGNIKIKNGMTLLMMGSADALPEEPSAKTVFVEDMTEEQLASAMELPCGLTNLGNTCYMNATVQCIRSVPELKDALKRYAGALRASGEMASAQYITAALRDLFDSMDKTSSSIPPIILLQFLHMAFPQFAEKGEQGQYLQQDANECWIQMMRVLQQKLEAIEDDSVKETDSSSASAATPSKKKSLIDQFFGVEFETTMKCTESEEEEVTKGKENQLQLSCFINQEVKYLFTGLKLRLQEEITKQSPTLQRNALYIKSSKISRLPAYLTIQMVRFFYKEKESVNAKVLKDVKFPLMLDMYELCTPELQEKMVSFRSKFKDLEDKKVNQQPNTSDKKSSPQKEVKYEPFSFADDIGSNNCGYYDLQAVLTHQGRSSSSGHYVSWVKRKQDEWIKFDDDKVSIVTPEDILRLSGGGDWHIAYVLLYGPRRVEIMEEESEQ

| Target | log2 fold change |
| --- | --- |
| TSG101 (UniProt Q99816) | 0.018 (inactive) |
| VTA1 (UniProt Q9NP79) | 0.057 (inactive) |
| VDAC1 (UniProt P21796) | -0.031 (inactive) |
| WASHC2C, A0A096LPC5 | -0.053 (inactive) |
| VTI1B (UniProt Q9UEU0) | -0.077 (inactive) |
| UBE2Q1 (UniProt Q7Z7E8) | 0.07 (inactive) |
| TMEM106B (UniProt Q9NUM4) | 0 (inactive) |
| TMEM164 (UniProt Q5U3C3) | 0.027 (inactive) |
| USP48 isoform 8 (UniProt Q86UV5) | 0.212 (inactive) |
| USP15 (UniProt Q9Y4E8) | 0.063 (inactive) |
| UFD1 isoform 1 (UniProt Q92890) | -0.04 (inactive) |
| WDR46 (UniProt O15213) | 0.032 (inactive) |
| USP14 (UniProt P54578) | 0.076 (inactive) |
| XPNPEP3 (UniProt Q9NQH7) | 0.034 (inactive) |
| UCHL5 (UniProt Q9Y5K5) | 0.064 (inactive) |
| VPS16 (UniProt Q9H269) | 0.092 (inactive) |
| VAMP7 (UniProt P51809) | -0.011 (inactive) |
| XPO1 (UniProt O14980) | 0.094 (inactive) |

| Target | log2 fold change |
| --- | --- |
| TNFRSF10A (UniProt O00220) | -0.019 (inactive) |
| UBLCP1 (UniProt Q8WVY7) | 0.062 (inactive) |
| TMEM189-UBE2V1 (UniProt I3L0A0) | -0.034 (inactive) |
| WASH2P (UniProt Q6VEQ5) | -0.038 (inactive) |
| VTI1A (UniProt Q96AJ9) | -0.019 (inactive) |
| TNNC2 (UniProt P02585) | -0.059 (inactive) |
| TMEM223 (UniProt A0PJW6) | 0 (inactive) |
| U2AF1 isoform 2 (UniProt Q01081) | 0.114 (inactive) |
| XRCC5 (UniProt P13010) | 0.179 (inactive) |
| TNPO1 (UniProt Q92973) | 0.011 (inactive) |
| VPS52 (UniProt Q8N1B4) | -0.013 (inactive) |
| TMEM263 (UniProt Q8WUH6) | 0.046 (inactive) |
| USP25 isoform 3 (UniProt Q9UHP3) | 0.021 (inactive) |
| VPS50 (UniProt Q96JG6) | 0.086 (inactive) |
| UBAP1 isoform 4 (UniProt Q9NZ09) | 0.082 (inactive) |
| TNPO2 (UniProt O14787) | 0.048 (inactive) |
| VPS18 (UniProt Q9P253) | 0.063 (inactive) |
| TRIM28 (UniProt Q13263) | 0.039 (inactive) |

Compound: Cc1ccc(-n2nc(C(C)(C)C)cc2NC(=O)Nc2ccc(OCCN3CCOCC3)c3ccccc23)cc1 [doramapimod]
Experiment: as above
In short: as §1

| Target | log2 fold change |
| --- | --- |
| TSG101 (UniProt Q99816) | 0.009 (inactive) |
| VTA1 (UniProt Q9NP79) | -0.021 (inactive) |
| VDAC1 (UniProt P21796) | -0.024 (inactive) |
| WASHC2C, A0A096LPC5 | 0.02 (inactive) |
| VTI1B (UniProt Q9UEU0) | 0.084 (inactive) |
| UBE2Q1 (UniProt Q7Z7E8) | 0.029 (inactive) |
| TMEM106B (UniProt Q9NUM4) | 0.014 (inactive) |
| TMEM164 (UniProt Q5U3C3) | 0.091 (inactive) |
| USP48 isoform 8 (UniProt Q86UV5) | -0.1 (inactive) |
| USP15 (UniProt Q9Y4E8) | -0.045 (inactive) |
| UFD1 isoform 1 (UniProt Q92890) | 0.007 (inactive) |
| WDR46 (UniProt O15213) | 0.142 (inactive) |
| USP14 (UniProt P54578) | 0.002 (inactive) |
| XPNPEP3 (UniProt Q9NQH7) | 0.065 (inactive) |
| UCHL5 (UniProt Q9Y5K5) | -0.015 (inactive) |
| VPS16 (UniProt Q9H269) | 0.085 (inactive) |
| VAMP7 (UniProt P51809) | -0.007 (inactive) |
| XPO1 (UniProt O14980) | -0.034 (inactive) |

| Target | log2 fold change |
| --- | --- |
| TNFRSF10A (UniProt O00220) | -0.023 (inactive) |
| UBLCP1 (UniProt Q8WVY7) | -0.061 (inactive) |
| TMEM189-UBE2V1 (UniProt I3L0A0) | 0.021 (inactive) |
| WASH2P (UniProt Q6VEQ5) | 0.041 (inactive) |
| VTI1A (UniProt Q96AJ9) | 0.054 (inactive) |
| TNNC2 (UniProt P02585) | -0.014 (inactive) |
| TMEM223 (UniProt A0PJW6) | 0.015 (inactive) |
| U2AF1 isoform 2 (UniProt Q01081) | -0.143 (inactive) |
| XRCC5 (UniProt P13010) | 0.064 (inactive) |
| TNPO1 (UniProt Q92973) | -0.034 (inactive) |
| VPS52 (UniProt Q8N1B4) | 0.008 (inactive) |
| TMEM263 (UniProt Q8WUH6) | -0.075 (inactive) |
| USP25 isoform 3 (UniProt Q9UHP3) | 0.007 (inactive) |
| VPS50 (UniProt Q96JG6) | -0.032 (inactive) |
| UBAP1 isoform 4 (UniProt Q9NZ09) | 0.044 (inactive) |
| TNPO2 (UniProt O14787) | 0.011 (inactive) |
| VPS18 (UniProt Q9P253) | -0.014 (inactive) |
| TRIM28 (UniProt Q13263) | -0.036 (inactive) |
